Screen size: about 340,000 compounds; about 2,100 (0.62%) were called active.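 The calls were made as follows: active = first-screen hits whose inhibition reached a set limit at any dose in the follow-up dose series; inconclusive = inhibition above the set first-screen limit but never retested; inactive = the rest.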 The list is a sample of the results. Measured potencies and affinities stand elsewhere.
Biological target: Rac GTPase-activating protein 1 (Homo sapiens) (UniProt Q9H0H5)
Experiment: MgcRacGAP GTPase-activating activity inhibitors, confirmation, biochemical, ADP Hunter fluorescence, primary and confirmatory (AID 624330);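 also: fluorescence reports GDP produced by GAP-driven GTP hydrolysis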
Conditions: MgcRacGAP-stimulated Rac1 GTP hydrolysis, at 30 µM, active compounds read high, GST-tagged Rac1 F28L mutant substrate

Chain of Rac GTPase-activating protein 1 (Homo sapiens) (Q9H0H5 whole entry, looked up): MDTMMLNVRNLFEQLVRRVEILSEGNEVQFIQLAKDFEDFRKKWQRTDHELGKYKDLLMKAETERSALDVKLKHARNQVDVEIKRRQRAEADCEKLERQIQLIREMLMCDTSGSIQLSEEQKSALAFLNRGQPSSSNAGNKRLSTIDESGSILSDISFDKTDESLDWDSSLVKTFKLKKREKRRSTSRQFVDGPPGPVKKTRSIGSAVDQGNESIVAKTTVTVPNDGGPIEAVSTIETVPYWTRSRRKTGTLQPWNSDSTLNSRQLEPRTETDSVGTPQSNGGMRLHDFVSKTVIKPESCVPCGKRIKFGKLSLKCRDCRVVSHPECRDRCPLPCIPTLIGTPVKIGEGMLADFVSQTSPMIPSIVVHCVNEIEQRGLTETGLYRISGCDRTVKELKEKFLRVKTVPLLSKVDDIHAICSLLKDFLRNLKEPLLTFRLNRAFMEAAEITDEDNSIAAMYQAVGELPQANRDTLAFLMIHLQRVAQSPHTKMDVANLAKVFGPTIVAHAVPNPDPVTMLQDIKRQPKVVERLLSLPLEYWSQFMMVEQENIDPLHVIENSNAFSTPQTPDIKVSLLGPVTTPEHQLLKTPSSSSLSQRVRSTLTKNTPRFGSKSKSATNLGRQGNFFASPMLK

inhibition, inactive:
Cn1c(=O)c2ncn(CC(=O)NCCOCc3ccccc3Cl)c2n(C)c1=O 0.57%, O=C(CS(=O)CC(=O)Nc1cccnc1)Nc1ccc(F)cc1 (stereo not drawn) 5.58%, CCOc1ccccc1/C=C(\C#N)C(=O)Nc1cccc(C(=O)O)c1 -4.51%, CCCCN(C(=O)C1CCN(C(=O)c2ccccc2C)CC1)c1c(N)n(CCCC)c(=O)[nH]c1=O 4%, O=C(O)COCC(=O)Nc1ccc2c(c1)ncn2CCc1ccccc1 2.87%, NC(=O)c1ccc(NC(=O)c2cncn2-c2ccccc2)cc1 1.08%, CC(C)(C)C1CCC(=O)N(CCOc2ccccc2)CC1 (stereo not drawn) 5.11%, CCN(c1ccccc1)S(=O)(=O)c1ccc(N2CCN(c3ccc(OC)cc3)CC2)nc1 4.13%, CCN(c1ccccc1)S(=O)(=O)c1ccc(N2CCN(c3ccccc3O)CC2)nc1 5.54%, CN1/C(=C\C(=O)c2cccc([N+](=O)[O-])c2)Sc2ccccc21 10.8%, CSCCC(NC(=O)c1ccc([N+](=O)[O-])cc1Cl)C(=O)OCC(=O)NC(=O)CN1CCCC1=O (stereo not drawn) -5.24%, CCOc1ccc(S(=O)(=O)N2CCN(Cc3ccccc3)CC2)cc1 -12%, CCOc1ccc(CN2CCN(S(=O)(=O)c3ccc(NC(C)=O)cc3)CC2)cc1OC 10.5%, Cc1ccc(S(=O)(=O)NCCC(=O)N2CCN(c3ccccc3)CC2)cc1C -2.5%, O=C(COC(=O)Cn1cnc2ccccc21)NCCCc1ccccc1 0.48%, O=C(CNCc1ccc(Cl)cc1)N1CCc2ccccc2C1 25.8%, O=C(CNCc1cccc(Cl)c1)N1CCc2ccccc2C1 30.6%, CN(Cc1ccc(N(C)C)cc1)C(=O)c1cc2ccccc2o1 2.93%, C#CCOCCOCCOCCNc1nc(N2CCN(C(=O)Cn3cc(CCO)nn3)CC2)nc(N2CCN(C(=O)[C@H]([C@@H](C)CC)n3cc(CCCN=C(N)N)nn3)CC2)n1 -0.25%, O=C(Cc1ccc([N+](=O)[O-])cc1)Nc1cccc(C(=O)N2CCCCC2)c1 6.71%, N/C(COc1ccc(Cl)cc1Cl)=N\O 7.42%, C[C@@H](NC(=O)C[C@@H]1C[C@@H]2c3cc(NS(=O)(=O)c4ccc(F)cc4)ccc3O[C@@H]2[C@@H](CO)O1)c1ccccc1 14.8%, CCN1/C(=C2\C(=O)N(C)C(=S)N2C)C=Cc2cc(C)ccc21 30.1%, CCN1/C(=C2/SC(=S)N(C)C2=O)C=Cc2cc(C)ccc21 1.56%, CC(C)CNC(=S)NC1CC2CCCC(C1)N2Cc1cccs1 (stereo not drawn) -4.03%, CCOC(=O)Nc1cc(NC(=O)OCC)c(C)nc1C 9.52%, CCc1nc(Nc2ccncc2)c2oc3ccccc3c2n1 9.44%, c1ccc2c(c1)oc1c(Nc3ccc(CN4CCOCC4)cc3)ncnc12 14.1%, CCc1nc(Nc2ccc(F)cc2)c2oc3ccccc3c2n1 10.5%, Cc1ccc(Nc2ncnc3c2oc2ccccc23)cc1 11.9%, CC(=O)c1ccc(Nc2ncnc3c2oc2ccccc23)cc1 5.82%, CCc1nc(Nc2ccccc2)c2oc3ccccc3c2n1 7.79%, CCc1nc(SCC(=O)N2CCN(c3ccccc3)CC2)c2oc3ccccc3c2n1 18.4%, c1ccc(Nc2ncnc3c2oc2ccccc23)cc1 13%, COc1ccc(NC(=O)Nc2nnc(CC(=O)NCc3ccccc3)s2)cc1 -13.3%, COc1cc(C(=O)N2CCN(c3ccc([N+](=O)[O-])cc3)CC2)ccc1OCc1c(C)noc1C 12.9%, COc1cc(NC(=O)Cn2cnc(S(=O)(=O)N3CCCCC3)c2)cc(OC)c1OC 1.97%, O=C(NCc1ccccc1)c1cc(=O)c2ccccc2o1 3.22%, CSC[C@H]1CN(Cc2ccccc2)C(=O)[C@@H]1CC(=O)Nc1ccc(Br)cc1 11%, COCCCn1c(SCC(=O)NC(C)(C)C)nnc1-c1cccs1 9.91%, O=C(N/N=C/c1ccc(C(F)(F)F)cc1)c1ccncc1 5.6%, Fc1ccc(Nc2ncnc3ccccc23)cc1 9.64%, Cc1ccc(Nc2ncnc3ccccc23)cc1 12.6%, COc1ccc(-c2nsc(SCC(=O)NCC3CCCO3)n2)cc1 (stereo not drawn) 5.33%, O=C1C2C3C=CC(CC3)C2C(=O)N1c1ccc([N+](=O)[O-])cc1 (stereo not drawn) 12.6%, COc1ccnc(NCc2cccc(C(F)(F)F)c2)c1C#N -0.963%, COc1cccc(Cn2nc(C(=O)O)c3ccccc3c2=O)c1 0.46%, CCn1c2ccccc2c2cc(NC(=O)c3ccc([N+](=O)[O-])cc3)ccc21 8.32%, Cn1ccc(=O)c2cc([N+](=O)[O-])ccc21 9.86%, Cc1csc(SCC(=O)NC2CCC(C)CC2)n1 (stereo not drawn) -6.91%, O=C(c1ccco1)N1CCN=C1SCc1cccnc1 4.28%, CC(Oc1ccc(Cl)cc1Cl)C(=O)Nc1cccc(O)c1 (stereo not drawn) 9.91%, CC(=O)Nc1ccc(NC(=O)C(C)Oc2ccc(Cl)cc2Cl)cc1 (stereo not drawn) 1.91%, O=C(O)[C@H]1CCCC[C@H]1C(=O)Nc1ccc(S(=O)(=O)N2CCOCC2)cc1 4.65%, O=C(COC(=O)c1ccc2c(c1)OCO2)Nc1ccccc1 4.56%, CCN(CC)c1ccc(NC(=O)c2ccc3c(c2)OCO3)c(C)c1 24.3%, NC(=O)c1ccc(NC(=O)COC(=O)c2ccc3c(c2)OCO3)cc1 2.24%, CCC(=O)Nc1ccc(NC(=O)c2ccc3c(c2)OCO3)cc1 11.5%, CC(=O)Nc1ccc(C(=O)Nc2ccc(S(=O)(=O)N3CCOCC3)cc2)cc1 -2.26%, O=C(O)C1CCCCC1C(=O)Nc1ccc(S(=O)(=O)N2CCCC2)cc1 (stereo not drawn) 6.7%, O=C(Nc1ccc(S(=O)(=O)N2CCOCC2)cc1)c1ccc(S(=O)(=O)N2CCOCC2)cc1 0.49%, CCC[C@@H](CN1CCC[C@H]1CN1C(N)=NC[C@@H]1Cc1ccccc1)N1C[C@@H]([C@H](C)CC)N(CCCC2CCCC2)C1=N 12.3%, COc1ccccc1CNC(=O)COC(=O)Cc1c[nH]c2ccccc12 4.99%, CC1CCCC(C)N1CCCNC(=O)CN1C(=O)c2cccnc2Oc2ccc(Cl)cc21 (stereo not drawn) 6.32%, CCC(C)N1CCCCC1C(=O)Nc1c(C)cc(C)cc1C (stereo not drawn) 2.22%, CCc1ccc(NC(=O)CCc2nc3ccccc3[nH]2)cc1 10.8%, COc1ccc(Br)cc1CNc1ccc(S(N)(=O)=O)cc1 0.46%, COc1ccc(Br)cc1CNc1ccccc1 26%, CC(C)n1c(SCC(=O)Nc2nncs2)nnc1C1CC1 4.43%, NC(=O)C[C@H](NC(=O)c1ccc(Cl)cc1)C(=O)OCc1ccccc1 8.75%, COc1cccc(NC(=O)C(=O)c2cn(CC(=O)N3CCCC3)c3ccccc23)c1 10%, CCN=c1scc(-c2ccco2)n1/N=C/c1ccc(O)cc1 13.7%, CCN=c1scc(-c2ccc(F)cc2)n1/N=C/c1ccccn1 9.08%, C=CCN=c1scc(-c2ccco2)n1/N=C/c1ccc(O)c(O)c1O -25.9%, COc1ccc(O)c(/C=N/n2c(-c3ccco3)csc2=Nc2cccnc2)c1 14.5%, COCCN=c1scc(-c2ccco2)n1/N=C/c1ccc(O)c(O)c1O -21.8%, CCN=c1scc(-c2ccco2)n1/N=C/c1ccc(OC)c(O)c1 28%, CC(C)n1c(-c2ccco2)csc1=Nc1cccnc1 11.3%, CN=c1scc(-c2ccccc2F)n1/N=C/c1ccc(O)c(O)c1O -8.6%, CCCCc1ncc(CN2CCC(n3nccc3NC(=O)C(OC)c3ccccc3)CC2)[nH]1 (stereo not drawn) 8.08%, O=C(CN1CCN(Cc2ccccc2)C1=O)NCc1ccc(Cl)cc1 3.73%, NC(=O)COc1ccc(C(=O)NCC2(N3CCOCC3)CCCCC2)cc1 4.65%, Cc1ccc([C@H]2C[C@@H](O)[C@H](n3cc(COC(=O)c4ccccc4)nn3)CN2Cc2cccs2)cc1 -0.67%, COc1ccccc1NC(=O)c1ccc(NC(=O)COC(=O)c2cncc(Br)c2)cc1 5.46%, CC(C)CC1C(C#N)=C(N)OC2=C1C(=O)CC(c1ccccc1)C2 (stereo not drawn) -2.75%, COc1ccc(CCn2c(-c3cc([N+](=O)[O-])cc([N+](=O)[O-])c3)nc3nc4ccccc4nc32)cc1 4.41%, CN(Cc1cnccn1)C(=O)C1CCC(=O)N(CCc2ccc(Cl)cc2)C1 (stereo not drawn) 8.49%, COc1ccc(CCNC(=O)N2CCOCC2)cc1 14.2%, COC(=O)c1ccc(OCC(O)CN2CCOCC2)cc1 (stereo not drawn) -9.81%, CN1CCN(NC(=O)NC2CCCCC2)CC1 2.74%, COc1cc(NC(=O)c2cccs2)ccc1NC(=O)Cc1ccccc1 4.97%, N#Cc1cccc(NC(=O)CNc2cccc(S(=O)(=O)N3CCCC3)c2)c1 -1.55%, O=C(Nc1cccc(S(=O)(=O)N2CCOCC2)c1)c1c2c(nc3ccccc13)CCC2 11.9%

— PubChem BioAssay AID624330 (Southern Research Specialized Biocontainment Screening …, 2012)
